Experiment [1] deals with ATP-dependent DNA helicase Q1 (Homo sapiens) (UniProt P46063). The experiment can be described thus: qHTS Validation Assay for Inhibitors of RecQ-Like Dna Helicase 1 (RECQ1) (AID 2353). The essentials:
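50 nM RECQ1T1 preincubated 15 min with compound in Tris pH 8.0 buffer with MgCl2, DTT, Tween-20 and 2.5 ug/ml poly(dI-dC); started with 200 nM TAMRA/BHQ-2 forked duplex and 2 mM ATP. Unwinding read as fluorescence (525/598 nm), two reads 2 h apart.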
For orientation: In qHTS, concentration-response curves come from the screen itself.

In experiment [2] the target is RecQ-like DNA helicase BLM (Homo sapiens) (UniProt P54132). In words: qHTS Validation Assay for Inhibitors of Bloom's syndrome helicase (BLM) (AID 2364). The procedure, abridged: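 BLM 50 nM in 25 mM Tris-HCl pH 8.0, 5 mM NaCl, 2 mM MgCl2, 1 mM DTT, 0.01% Tween-20, 2.5 ug/ml poly(dI-dC); 15 min cpd preinc, RT. Start: 200 nM forked DNA + 2 mM ATP (final). TAMRA read, 2 reads 2 h apart.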

Experiment [3] can be described thus: Cytometric Cell-Based qHTS for Inhibitors of the mTORC1 Signaling Pathway in MEF (Tsc2-/-, p53-/-) Cells (AID 2660).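 Also: percent of cells above a phospho-rpS6 to PI ratio cutoff in each well; series mostly up to about 38 µM.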 The essentials:
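Readout: Alexa-488 phospho-rpS6 (Ser235/236) intensity divided by PI intensity, thresholded against 7.5 nM rapamycin wells and reported as % positive cells. PI cell count served as the viability measure. Compound exposure was 24 hrs at 37 degree Celsius.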

Experiment [4] can be described thus: High Content Imaging Cell-Based qHTS for Inhibitors of the mTORC1 Signaling Pathway in MEF (Tsc2-/-, p53-/-) Cells (AID 2666).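 Also: percent of cells scored positive for phospho-rpS6 Ser235/236 immunostaining by imaging.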 The procedure, abridged:
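Read-out: % positive cells per well, with thresholds from highest- and lowest-signal wells, based on phospho-rpS6 (Ser235/236) intensity normalized to Hoechst nuclear stain. Cells: Tsc2-/-, p53-/- MEFs carrying empty vector; compound 24 hrs, 37 degree Celsius.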

Experiment [5] concerns the target Ubiquitin carboxyl-terminal hydrolase 2 (Homo sapiens) (UniProt O75604). In words: qHTS Validation Assay for Inhibitors of Ubiquitin-specific Protease USP2a Using CHOP2 as the Reporter (AID 463106). The essentials: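 USP2 core (10nM final) was preincubated with compound for 30min at RT in 20mM Tris-HCl pH 8.0, 2mM CaCl2, 2mM beta-mercaptoethanol, 0.05% CHAPS. Ub-CHOP2 and reporter substrate (25nM each) were added, and fluorescence (Ex 485/Em 531nm) was read after 60min.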

Experiment [6] deals with DNA polymerase III PolC-type (Bacillus subtilis (strain 168)) (UniProt P13267). In words: qHTS Validation Assay for the Inhibitors of DNA Replication in Gram-Positive Bacteria (AID 485295).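 Also: reconstituted holoenzyme with PolC plus beta clamp SSB and primase; PicoGreen fluorescence of double-stranded DNA made on primed circular M13 template; series mostly up to about 57 µM.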 The essentials:
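First, compound is mixed with the reconstituted replication complex and held at room temperature. Next, circular single-stranded M13Gori with nucleotides starts synthesis. Finally, PicoGreen in EDTA halts the reaction and stains double-stranded product for fluorescence reading.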

The target of experiment [7] is Tumor susceptibility gene 101 protein (Homo sapiens) (UniProt Q99816). The experiment can be described thus: qHTS Validation Assay for Iinhibitors of HIV-1 Budding by Blocking the Interaction of PTAP/TSG101 (AID 485342; calls by dose curve). The procedure, abridged:
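Binding of a FITC-tagged PTAP-motif peptide (50 nM) to the Tsg101 binding domain (10 uM) is monitored by fluorescence polarization. Compounds are pin-delivered before peptide addition, and incubation runs 20 min at room temperature.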

The target in experiment [8] is Beta-2 adrenergic receptor (Homo sapiens) (UniProt P07550). The experiment can be described thus: qHTS validation assay of beta-arrestin-biased ligands of beta2-adrenergic receptor (AID 485366). The essentials:
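Tango cells (recombinant beta2-AR with recombinant beta-arrestin; recruitment releases tTA driving luciferase) were treated with compounds titrated up to 46 microM for 18 hr at 37 degrees C. Luminescence gave %Activity, and concentration-response curves were curve-classified.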

Experiment [9] addresses ATP-dependent 6-phosphofructokinase (Trypanosoma brucei brucei) (UniProt O15648). In words: qHTS Validation Assay to Find Inhibitors of T. brucei phosphofructokinase (AID 485368). The essentials:
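Compounds (up to 57 uM, titration series) were pinned into substrate buffer, then 1.25 nM PFK added; after 45 min at room temperature, ADP product was quantified by ADP-Glo luminescence and concentration-response curves fitted.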

The target of experiment [10] is Thioredoxin reductase 1, cytoplasmic (Rattus norvegicus) (UniProt O89049). The experiment can be described thus: qHTS Assay for Substrates of Mammalian Selenoprotein Thioredoxin Reductase 1 (TrxR1) (AID 488772).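 Also: NADPH fluorescence in the first read after selenite addition and not the 8 min delta; series mostly up to about 57 µM; a drop in NADPH fluorescence below the no-compound background marks a TrxR1 substrate.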 The procedure, abridged:
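Quantitative HTS in Tris-HCl buffer at pH 7.5 with EDTA and Tween-20, using rat TrxR1, 400 uM NADPH and 400 uM selenite (final). A fall in initial NADPH fluorescence relative to background marked substrate behaviour.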

For experiment [11] the target is unchanged. The experiment can be described thus: qHTS Assay for Inhibitors of Mammalian Selenoprotein Thioredoxin Reductase 1 (TrxR1) (AID 488773).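 Also: drop in NADPH fluorescence over an 8 min run after selenite addition; series mostly up to about 57 µM; nearly all actives have a fitted effect of over 40% in size.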 The note with it: Potency: inhibition. The essentials:
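Steps: enzyme (90 nM) plus NADPH (400 uM final), 5 min at ~22 deg C; compound added, 15 min; selenite (400 uM final) added; fluorescence followed for 8 min. Concentration-response curves derived from the normalized delta values.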

For experiment [12], the target named is Flap endonuclease 1 (Homo sapiens) (UniProt P39748). The experiment can be described thus: qHTS Validation Assay for the Inhibitors of Human Flap endonuclease 1 (FEN1) (AID 488816). Also: potency is read from the fitted curve at half-maximal effect. The procedure, abridged:
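FEN1, dispensed as a 10 nM reagent, was preincubated with pin-transferred compounds for 15 min at room temperature before substrate was added (50 nM final). Plates were read at 0 and 15 min, and a four-parameter Hill equation was fitted to the concentration-response data.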

Experiment [13] addresses M-phase phosphoprotein 8 (Homo sapiens) (UniProt Q99549). In words: qHTS Validation Assay for Inhibitors for MPP8 Chromodomain Interactions with Methylated Histone Tails (AID 488949). Also: nearly all actives have a fitted effect of over 55% in size. Also: potency is read from the fitted curve at half-maximal effect. The essentials:
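50 nM MPP8 + 50 nM b-H3K9me3 peptide, PBS pH 7.4/0.01% Tween-20, 30 min RT; + cpd 30 min RT; + AlphaScreen donor/Ni-chelate acceptor beads 10 ug/mL final, 30 min dark; luminescence read.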

Experiment [14] deals with Methanococcus maripaludis chaperonin (MmCpn) (UniProt Q6LX38). The experiment can be described thus: High-Throughput Screening for Modulators of Cytosolic Chaperonin Activity: MmCpn Primary Screen (AID 488978).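 Also: 50 nM MmCpn enzyme hydrolysing 30 µM ATP at 37 °C.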 The procedure, abridged: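 Steps: chaperonin 50 nM final; add compound, 5 min RT; start with ATP, 30 uM final; hold 10 min at 37C; add ADP Transcreener HTRF reagent, 5 min; read ex 320, em 590 and 665 nm.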

A short description of experiment [15]: Cytometry Cell-Based qHTS for Inhibitors of the mTORC1 Signaling Pathway in MEF cells (AID 2668). Also: potency is read from the fitted curve at half-maximal effect. The essentials:
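Tsc2-/-, p53-/- MEFs re-expressing WT Tsc2; cpd 24 hrs, 37 degree Celsius; PFA fix, Alexa-488 p-rpS6 (Ser235/236) Ab 2 hrs RT, PI counterstain; Acumen 488nm scan; p-S6/PI ratio → % positive cells; PI count = viability.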

Experiment [16] can be described thus: Quantitative high throughput screen for delayed death inhibitors of the malarial parasite plastid, 96 hour incubation (AID 488745). Also: nearly all actives have a fitted effect of over 70% in size. Also: potency is read from the fitted curve at half-maximal effect. The procedure, abridged:
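Growth of reporter-bearing P. falciparum in red cells is measured after 96 h with compound, covering two erythrocytic cycles. Luminescence from the integrated luciferase serves as the growth signal.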

Experiment [17] in a line: Quantitative high throughput screen for delayed death inhibitors of the malarial parasite plastid, 48 hour incubation (AID 488752). Also: nearly all actives have a fitted effect of over 65% in size. Also: potency is read from the fitted curve at half-maximal effect. The essentials:
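One parasite generation (48 h, 37 C, 5% CO2) of luciferase-reporter P. falciparum in erythrocytes is run with test compound; decreased luminescence indicates inhibited growth.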

Experiment [18] deals with Chromobox protein homolog 1 (Homo sapiens) (UniProt P83916). The experiment can be described thus: qHTS Validation Assay for Inhibitors of HP1-beta Chromodomain Interactions with Methylated Histone Tails (AID 488953). Also: nearly all actives have a fitted effect of over 50% in size. Also: potency is read from the fitted curve at half-maximal effect. The procedure, abridged:
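Measured as loss of AlphaScreen luminescence from streptavidin donor and nickel acceptor beads (10 ug/mL final) bridging HP1-beta and biotin-H3(1-18)K9me3, each 50 nM. Compounds met the preassembled complex for 30 min at RT.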

Experiment [19] in a line: qHTS Validation Assay to Find Inhibitors of Chronic Active B-Cell Receptor Signaling (AID 485345; active = well fitted curve in the direction sought with a large enough effect in the main read-out, with a control signal flat, not every such curve was filed as active). The essentials: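 TMD8 ABC-DLBCL cells with dox-inducible green luciferase–IκBα fusion and red native luciferase; compounds 46 uM–3 nM, 4 h at 37C with doxycycline in 0.5% FBS IMDM. Green/red ratio normalized to basal and 10 uM MG-132.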
Experiment [20] can be described thus: Validation screen for small molecules that induce DNA re-replication in MCF 10A normal breast cells (AID 463097). Also: nearly all actives have a fitted effect of over 60% in size. The procedure, abridged: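 Image-based qHTS: normal breast cells are incubated with compound for 48 hr, stained with Hoechst, and scanned for total nuclear fluorescence. Compounds raising the fraction of nuclei with elevated DNA content count as re-replication inducers.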

Results filed as inconclusive are left out. Calls of active or inactive are those of the source. Unless noted, calls follow the shape of the dose curve; as a rule, active = well fitted curve in the direction sought with a large enough effect; inconclusive = small, poorly fitted or top-dose-only effect, or another doubt; inactive = no such curve, though single readings can be large; an effect the other way counts as inactive or inconclusive.

RecQ-like DNA helicase BLM (Homo sapiens), sequence (P54132 whole entry, looked up): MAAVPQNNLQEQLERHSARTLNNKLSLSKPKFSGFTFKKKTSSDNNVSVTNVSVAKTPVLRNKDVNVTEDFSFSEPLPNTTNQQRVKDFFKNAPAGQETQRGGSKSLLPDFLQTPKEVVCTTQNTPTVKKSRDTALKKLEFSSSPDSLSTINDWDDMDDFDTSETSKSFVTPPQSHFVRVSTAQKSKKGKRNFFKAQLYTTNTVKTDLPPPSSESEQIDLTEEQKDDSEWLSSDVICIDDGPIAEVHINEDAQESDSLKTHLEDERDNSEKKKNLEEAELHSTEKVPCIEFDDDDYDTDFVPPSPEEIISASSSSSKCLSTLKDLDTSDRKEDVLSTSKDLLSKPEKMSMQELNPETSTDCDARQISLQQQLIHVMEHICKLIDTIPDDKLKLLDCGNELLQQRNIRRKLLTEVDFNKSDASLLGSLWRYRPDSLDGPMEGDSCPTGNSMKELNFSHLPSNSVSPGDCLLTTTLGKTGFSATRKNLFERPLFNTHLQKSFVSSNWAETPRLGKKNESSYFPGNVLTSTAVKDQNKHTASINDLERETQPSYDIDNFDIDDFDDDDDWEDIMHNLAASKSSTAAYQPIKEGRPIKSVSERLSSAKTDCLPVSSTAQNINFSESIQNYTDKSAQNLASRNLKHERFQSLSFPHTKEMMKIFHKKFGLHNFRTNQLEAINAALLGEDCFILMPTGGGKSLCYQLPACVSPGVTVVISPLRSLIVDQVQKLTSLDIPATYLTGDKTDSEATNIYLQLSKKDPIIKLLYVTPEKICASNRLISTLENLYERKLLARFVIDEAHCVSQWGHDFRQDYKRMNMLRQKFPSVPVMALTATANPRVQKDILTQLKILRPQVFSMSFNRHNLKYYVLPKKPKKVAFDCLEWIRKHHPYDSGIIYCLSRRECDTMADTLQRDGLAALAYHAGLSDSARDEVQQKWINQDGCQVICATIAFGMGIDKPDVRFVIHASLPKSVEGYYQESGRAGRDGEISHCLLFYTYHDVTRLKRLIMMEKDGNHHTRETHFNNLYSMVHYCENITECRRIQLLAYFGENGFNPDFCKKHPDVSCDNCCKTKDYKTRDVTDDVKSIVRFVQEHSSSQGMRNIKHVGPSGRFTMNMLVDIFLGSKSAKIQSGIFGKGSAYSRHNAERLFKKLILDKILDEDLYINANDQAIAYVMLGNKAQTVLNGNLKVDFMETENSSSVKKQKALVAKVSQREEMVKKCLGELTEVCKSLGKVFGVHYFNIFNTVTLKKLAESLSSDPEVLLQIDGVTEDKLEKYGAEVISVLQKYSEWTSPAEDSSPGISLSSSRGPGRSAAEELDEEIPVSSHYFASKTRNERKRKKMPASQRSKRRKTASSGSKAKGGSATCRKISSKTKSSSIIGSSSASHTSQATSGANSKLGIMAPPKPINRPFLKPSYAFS
Tumor susceptibility gene 101 protein (Homo sapiens), sequence (Q99816 whole entry, looked up, the tested form may be a part): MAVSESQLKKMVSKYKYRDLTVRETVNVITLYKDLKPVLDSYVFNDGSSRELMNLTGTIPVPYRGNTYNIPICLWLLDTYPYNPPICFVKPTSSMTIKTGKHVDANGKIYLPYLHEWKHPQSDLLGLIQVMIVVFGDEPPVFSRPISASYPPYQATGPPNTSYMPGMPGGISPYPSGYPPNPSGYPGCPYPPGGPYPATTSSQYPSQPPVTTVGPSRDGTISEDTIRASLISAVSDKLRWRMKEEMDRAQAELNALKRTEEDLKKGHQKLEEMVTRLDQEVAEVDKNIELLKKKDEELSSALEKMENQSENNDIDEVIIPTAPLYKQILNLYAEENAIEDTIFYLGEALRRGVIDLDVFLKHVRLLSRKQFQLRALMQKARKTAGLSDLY
Thioredoxin reductase 1, cytoplasmic (Rattus norvegicus), sequence (O89049 whole entry, looked up): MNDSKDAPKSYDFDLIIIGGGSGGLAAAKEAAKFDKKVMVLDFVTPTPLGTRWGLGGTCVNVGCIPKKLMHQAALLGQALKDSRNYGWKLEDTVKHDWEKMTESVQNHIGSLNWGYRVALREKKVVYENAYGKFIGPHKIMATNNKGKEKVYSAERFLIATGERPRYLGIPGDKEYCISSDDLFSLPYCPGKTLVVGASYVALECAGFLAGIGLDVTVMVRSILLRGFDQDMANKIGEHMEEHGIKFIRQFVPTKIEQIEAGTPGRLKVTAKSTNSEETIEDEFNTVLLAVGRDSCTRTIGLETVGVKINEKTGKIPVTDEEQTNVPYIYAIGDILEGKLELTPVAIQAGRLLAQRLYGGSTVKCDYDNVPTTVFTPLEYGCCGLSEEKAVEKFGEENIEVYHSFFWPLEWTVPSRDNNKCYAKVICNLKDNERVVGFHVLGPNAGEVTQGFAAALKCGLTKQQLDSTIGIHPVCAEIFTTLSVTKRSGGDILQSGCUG
DNA polymerase III PolC-type (Bacillus subtilis (strain 168)), sequence (P13267 whole entry, looked up): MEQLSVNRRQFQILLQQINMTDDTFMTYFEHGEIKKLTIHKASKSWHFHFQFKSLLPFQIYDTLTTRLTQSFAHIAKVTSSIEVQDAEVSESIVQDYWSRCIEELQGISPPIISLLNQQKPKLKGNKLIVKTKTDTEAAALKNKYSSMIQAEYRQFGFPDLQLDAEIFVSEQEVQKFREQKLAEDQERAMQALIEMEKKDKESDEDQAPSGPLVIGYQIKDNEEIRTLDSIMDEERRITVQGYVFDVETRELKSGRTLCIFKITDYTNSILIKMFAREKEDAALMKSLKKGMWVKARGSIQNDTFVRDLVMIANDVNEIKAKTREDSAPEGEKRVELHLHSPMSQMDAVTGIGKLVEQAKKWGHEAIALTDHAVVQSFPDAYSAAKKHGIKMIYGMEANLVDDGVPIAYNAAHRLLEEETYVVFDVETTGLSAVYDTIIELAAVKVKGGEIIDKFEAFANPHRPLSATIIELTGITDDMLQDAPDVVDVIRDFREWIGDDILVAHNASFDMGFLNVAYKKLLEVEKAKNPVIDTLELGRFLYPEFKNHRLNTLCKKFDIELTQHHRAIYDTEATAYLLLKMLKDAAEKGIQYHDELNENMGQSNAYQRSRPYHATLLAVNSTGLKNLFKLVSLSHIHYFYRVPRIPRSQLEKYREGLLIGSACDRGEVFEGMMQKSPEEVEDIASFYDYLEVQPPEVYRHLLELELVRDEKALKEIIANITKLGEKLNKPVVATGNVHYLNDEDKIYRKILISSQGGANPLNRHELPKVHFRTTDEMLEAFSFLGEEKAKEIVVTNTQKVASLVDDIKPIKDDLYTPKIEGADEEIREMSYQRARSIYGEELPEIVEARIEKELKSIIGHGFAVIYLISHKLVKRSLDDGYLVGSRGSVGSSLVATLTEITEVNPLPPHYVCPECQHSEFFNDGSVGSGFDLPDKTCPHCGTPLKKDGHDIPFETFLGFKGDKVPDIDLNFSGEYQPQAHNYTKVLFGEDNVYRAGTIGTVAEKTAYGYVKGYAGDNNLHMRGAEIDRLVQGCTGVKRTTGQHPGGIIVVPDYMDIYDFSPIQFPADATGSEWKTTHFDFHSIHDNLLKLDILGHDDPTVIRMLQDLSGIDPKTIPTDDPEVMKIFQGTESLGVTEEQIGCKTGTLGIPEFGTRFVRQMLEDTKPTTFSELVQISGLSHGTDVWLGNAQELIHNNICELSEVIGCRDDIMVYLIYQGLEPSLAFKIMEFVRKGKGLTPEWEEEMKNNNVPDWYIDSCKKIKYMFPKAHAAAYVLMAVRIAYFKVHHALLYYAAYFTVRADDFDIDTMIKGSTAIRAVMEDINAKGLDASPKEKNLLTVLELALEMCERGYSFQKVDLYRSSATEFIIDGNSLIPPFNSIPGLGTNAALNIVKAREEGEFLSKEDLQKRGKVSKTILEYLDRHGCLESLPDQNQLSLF
Ubiquitin carboxyl-terminal hydrolase 2 (Homo sapiens), sequence (O75604 whole entry, looked up): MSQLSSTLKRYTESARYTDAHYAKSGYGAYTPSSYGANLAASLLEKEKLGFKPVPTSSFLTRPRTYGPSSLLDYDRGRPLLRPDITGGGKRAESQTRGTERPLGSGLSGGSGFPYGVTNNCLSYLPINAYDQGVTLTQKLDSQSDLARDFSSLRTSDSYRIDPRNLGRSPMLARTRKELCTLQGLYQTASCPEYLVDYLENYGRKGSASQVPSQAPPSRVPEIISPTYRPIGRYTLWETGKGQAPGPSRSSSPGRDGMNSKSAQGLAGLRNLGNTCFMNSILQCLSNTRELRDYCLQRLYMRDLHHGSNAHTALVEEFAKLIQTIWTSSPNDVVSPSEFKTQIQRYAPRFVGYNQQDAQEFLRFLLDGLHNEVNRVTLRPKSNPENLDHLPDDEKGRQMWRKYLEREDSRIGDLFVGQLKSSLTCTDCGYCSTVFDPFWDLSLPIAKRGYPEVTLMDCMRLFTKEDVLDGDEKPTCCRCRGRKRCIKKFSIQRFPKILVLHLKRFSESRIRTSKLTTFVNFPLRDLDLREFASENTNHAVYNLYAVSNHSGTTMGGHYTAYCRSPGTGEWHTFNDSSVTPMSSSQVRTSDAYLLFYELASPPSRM
Flap endonuclease 1 (Homo sapiens), sequence (P39748 whole entry, looked up): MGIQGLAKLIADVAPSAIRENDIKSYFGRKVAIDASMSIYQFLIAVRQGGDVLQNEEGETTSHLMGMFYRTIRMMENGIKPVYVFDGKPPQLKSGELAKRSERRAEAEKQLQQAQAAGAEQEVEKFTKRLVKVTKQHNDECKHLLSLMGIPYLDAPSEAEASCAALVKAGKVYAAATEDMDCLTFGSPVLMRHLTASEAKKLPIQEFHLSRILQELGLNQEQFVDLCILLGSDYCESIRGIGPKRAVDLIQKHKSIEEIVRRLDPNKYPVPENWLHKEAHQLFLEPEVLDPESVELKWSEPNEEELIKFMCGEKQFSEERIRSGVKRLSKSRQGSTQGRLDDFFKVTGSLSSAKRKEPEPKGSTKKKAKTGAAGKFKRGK
Chromobox protein homolog 1 (Homo sapiens), sequence (P83916 whole entry, looked up): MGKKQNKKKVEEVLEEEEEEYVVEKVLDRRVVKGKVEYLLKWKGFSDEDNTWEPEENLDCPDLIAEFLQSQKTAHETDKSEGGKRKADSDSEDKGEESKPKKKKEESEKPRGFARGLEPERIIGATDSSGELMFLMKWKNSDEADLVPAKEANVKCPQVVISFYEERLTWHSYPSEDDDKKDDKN

Turning to `CN(C)CCCN1c2ccccc2Sc2ccc(Cl)cc21`, the Potency result in experiment [1], in experiment [3], in experiment [4], in experiment [9], in [11] and in experiment [12] was “inactive” throughout. Further, in [14], the Potency entry is “inactive”. Also, the compound was called inactive in experiment [2], in experiment [5], in experiment [6], in [7], in [8] and in experiment [10]. The Potency in [13] was 35.5 µM (active).
With `OCCN1CCN(CCCN2c3ccccc3Sc3ccc(Cl)cc32)CC1`, the Potency result in [1], in experiment [4], in experiment [9], in experiment [11], in experiment [12] and in experiment [14] was “inactive” throughout. Further, the outcome in experiment [2], in experiment [5], in experiment [6], in experiment [7], in experiment [8] and in experiment [10] was inactive. Besides, the Potency was 7.36 µM (active) in experiment [15]; 5.22 µM (active) in experiment [16]; 10.4 µM (active) in [17]; 28.2 µM (active) in experiment [13]; 31.6 µM (active) in experiment [18].
On to `Cc1cc(N)c2ccccc2[n+]1CCCCCCCCCC[n+]1c(C)cc(N)c2ccccc21`, for which the Potency entry in experiment [1], in [3], in [4], in experiment [11] and in experiment [14] was “inactive” in each case. For the same compound, the outcome in experiment [2], in [5], in experiment [6], in experiment [7], in [19] and in experiment [8] was inactive. Besides, the result in [10] was inactive. Also, the Potency in experiment [15] was 7.36 µM (active); in [17], 0.37 µM (active); in experiment [12], 21.2 µM (active); in experiment [13], 50.1 µM (active).
As to `CC1=C(CC(=O)O)c2cc(F)ccc2/C1=C\c1ccc(S(C)(=O)=O)cc1`, the Potency result in [1], in [3], in experiment [4], in [15], in [9] and in experiment [17] was “inactive” each time. The Potency entry in experiment [11], in [12], in [13] and in experiment [14] was “inactive” throughout. In addition, the compound was classed as inactive in experiment [2], in experiment [20], in [5], in experiment [6], in [7] and in experiment [19]. Also, the result in experiment [8] and in experiment [10] was inactive. Moreover, the Potency in [18] is 0.006 µM (active).
On to `CN1CCN(C2Cc3ccccc3Sc3ccc(Cl)cc32)CC1` (stereo unspecified), for which the Potency result in experiment [1], in [4], in experiment [9], in experiment [16], in experiment [17] and in experiment [11] was “inactive” in each case. In addition, the Potency entry in experiment [12], in experiment [13] and in [14] was “inactive” throughout. For the same compound, the call in experiment [2], in [5], in experiment [6], in experiment [7], in experiment [8] and in experiment [10] was inactive. Further, in experiment [18], the Potency was 14.1 µM (active).
As to `CC(C)C(=O)c1c(C(C)C)nn2ccccc12`, the Potency entry in [1], in experiment [3], in experiment [4], in experiment [15], in experiment [9] and in [16] was “inactive” each time. Besides, the Potency entry in experiment [17], in [11], in [12], in experiment [13], in [18] and in [14] was “inactive” each time. In addition, the compound was called inactive in experiment [20], in experiment [5], in experiment [6], in experiment [7], in experiment [19] and in [8]. The compound was called inactive in [10].

The record behind these values is PubChem BioAssay (NCATS).
